Screening data as filed in PubChem BioAssay.
This is a sample that favours compounds with a hit; in the whole collection about 1.1% have one here.
SRC3 inh – SRC3 coactivator transcriptional activity inhibitors, primary screen, cell-based, luminescence. Nuclear receptor coactivator 3 (Homo sapiens), Q9Y6Q9. HEK293 GAL4-SRC3 luciferase reporter. inhibition, % at 3.6 µM. 360,000 compounds, 0.17% hits;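 active means inhibition above a per-campaign cutoff, the mean of all compounds plus 3 SD, cut at about 60% in these data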;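 further: higher means less SRC3-driven luciferase light from the GAL4 reporter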
LRH-1 inv ag – LRH-1 (NR5A2) inverse agonists, primary screen, cell-based, luminescence, HEK293T, StAR-luciferase reporter; Nuclear receptor subfamily 5 group A member 2 (Homo sapiens), O00482; LRH-1 transfected, 24 h; inhibition, % at 3.6 µM; 360,000 compounds, 0.13% hits; AID 602396, 2012;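 active means inhibition above the mean inhibition of all tested compounds plus 3 SD, cut at about 73% in these data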
Target sequence (O00482 whole entry, looked up): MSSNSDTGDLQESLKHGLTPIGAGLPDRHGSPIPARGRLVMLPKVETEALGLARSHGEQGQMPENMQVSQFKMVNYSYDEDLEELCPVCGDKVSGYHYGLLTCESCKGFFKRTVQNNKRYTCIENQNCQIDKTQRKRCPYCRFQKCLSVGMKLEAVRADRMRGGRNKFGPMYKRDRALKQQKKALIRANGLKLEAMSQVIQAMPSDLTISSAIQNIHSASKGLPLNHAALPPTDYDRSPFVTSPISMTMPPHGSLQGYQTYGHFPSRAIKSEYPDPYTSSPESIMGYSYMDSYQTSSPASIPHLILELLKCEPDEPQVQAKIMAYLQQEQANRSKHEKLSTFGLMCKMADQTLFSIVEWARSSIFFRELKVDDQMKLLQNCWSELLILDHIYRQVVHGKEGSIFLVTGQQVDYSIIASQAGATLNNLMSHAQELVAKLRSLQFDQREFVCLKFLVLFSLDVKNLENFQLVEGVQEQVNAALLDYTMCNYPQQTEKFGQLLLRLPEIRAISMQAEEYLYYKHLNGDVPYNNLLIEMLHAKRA
NCOA2 inhibitor – inhibition of GAL4-SRC2 driven luciferase reporter, primary screen, SRC2 inhibitor project, cell-based, luminescence; Nuclear receptor coactivator 2 (Homo sapiens), Q15596; HEK293 GAL4-SRC2 luciferase reporter; inhibition, % at 9 µM; 370,000 compounds, 0.17% hits; AID 651957, 2012;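 active means inhibition above the mean inhibition of all tested compounds plus 3 SD, set per campaign, cut at about 52% in these data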
SRC1 inh – SRC1 coactivator transcriptional activity inhibitors, primary screen, cell-based, luminescence | Nuclear receptor coactivator 1 (Homo sapiens), Q15788 | HEK293 GAL4-SRC1 luciferase reporter | inhibition, % at 3.6 µM | 360,000 compounds, 0.12% hits;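 active means inhibition above the campaign mean plus 3 SD, with each screening campaign given its own cutoff, cut at about 60% in these data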
GalR3 antagonist – GalR3 antagonists in HEK293 cells, primary screen, cell-based, fluorescence readout; HEK293 GalR3-CNG cAMP membrane potential fluorescence; galR3 body fused to GalR1 C-terminus; 360,000 compounds, 0.44% hits; inhibition, % at 3 µM; Galanin receptor type 3 (Homo sapiens), O60755; AID 651719, 2012;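 active means inhibition above the screen-wide average plus 3 SD, cut at about 13% in these data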;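 further: forskolin and galanin both at EC90 stimulate the cells; cAMP rise reported by CNG channel membrane potential dye signal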
COUP-TFII inh – NR2F2 transcriptional activity inhibitors, primary screen, cell-based, luciferase reporter, HEK293T, luminescence; HEK293T NGFI-A luciferase reporter; inhibition, % at 8.6 µM; COUP transcription factor 2 (Homo sapiens), P24468; 370,000 compounds, 0.7% hits; AID 686940, 2013;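 active means inhibition above a per-plate cutoff, mean inhibition of test wells between control levels plus 3 SD, cut at about 38% in these data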;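 further: cells cotransfected with COUP-TFII expression vector driving the NGFI-A reporter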
GalR3 conf – GalR3 antagonist hit confirmation, cell-based, fluorescence, triplicate; AID 652245, 2013; HEK293 GalR3 CNG cAMP biosensor, membrane potential fluorescence; galR3 fused to GalR1 carboxy tail; challenged with forskolin and galanin at EC90; 1,600 compounds, 59% hits; inhibition, % at 3 µM; shares compounds with GalR3 antagonist;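 active means inhibition above the primary screen's cutoff, the mean inhibition of all screened compounds plus 3 SD, cut at about 13% in these data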
HEK-CNG parental – nonspecific cAMP agonists in parental HEK-CNG cells, counter-screen for GalR3 antagonist project, cell-based, fluorescence, high throughput. 1,600 compounds, 10% hits. activation, % at 3 µM. HEK293-CNG parental cells, cAMP membrane potential fluorescence; normalised: DMSO wells 0%, forskolin wells 100%. shares compounds with GalR3 antagonist; in the data active means activation above about 1.3%
A number is an active result; – = inactive; · = not tested or not shown.

SMILES	SRC3 inh	LRH-1 inv ag	NCOA2 inhibitor	SRC1 inh	GalR3 antagonist	COUP-TFII inh	GalR3 conf	HEK-CNG parental
COC(=O)c1cccc(Cn2ccc3ccc(-c4ccc5ccn(C(=O)c6ccccc6)c5c4)cc32)c1	·	·	–	·	·	–	·	·
COc1ccc(N2C(=O)c3ccccc3NC2c2ccc(OC)c(Cn3cc([N+](=O)[O-])cn3)c2)cc1 (stereo not drawn)	–	–	–	–	59	–	24	–
CC(=O)c1cccc(NC(=O)N2CC(C)OC(C)C2)c1 (stereo not drawn)	–	–	–	–	–	–	·	·
Cn1cc(-c2coc3c(C(=O)NCc4cccnc4)cccc23)cn1	–	–	–	–	–	–	·	·
O=C(CCCl)NC1CCCCN(Cc2ccc(OC(F)(F)F)cc2)C1=O (stereo not drawn)	·	·	–	·	·	–	·	·
O=C(c1ccc(Cn2ccc([N+](=O)[O-])n2)cc1)N1CCN(Cc2ccccc2)CC1	–	–	–	–	–	–	·	·
C=CCn1c(SCc2c(Cl)cccc2Cl)nnc1-c1cccc(C)c1	·	·	–	·	·	–	·	·
Cc1ccc(Nc2c(-c3ccc(N4CCOCC4)cc3)nc3cnccn23)cc1	–	–	–	–	16	–	–	–
COc1ccc(-c2cc(-c3n[nH]c(=S)n3-c3cccc4ccccc34)[nH]n2)cc1	–	–	–	–	52	–	49	–
Cn1ccnc1C(=O)O[C@@H]1CCC[C@@]2(C(=O)N(Cc3ccccc3)c3ccccc32)[C@H]1NC(=O)CCc1ccccc1	·	·	–	·	·	–	·	·
O=c1[nH]c2cc(NCCO)c([N+](=O)[O-])cc2[nH]1	–	–	–	–	21	–	33	2.8
COc1cc2c(cc1OC)C(c1ccc3c(c1)OCO3)C1=C(CC(C)(C)CC1=O)N2 (stereo not drawn)	–	–	–	–	13	–	29	–
COc1ccc(/C=C(/NC(=O)c2ccccc2)C(=O)NC2CCS(=O)(=O)C2)cc1 (stereo not drawn)	–	–	–	–	·	–	–	–
C(=C\c1ccccc1)/CSc1nnc(Cc2cccs2)n1-c1ccccc1	·	·	–	·	·	–	·	·
COc1cc(/C=N/NC(N)=O)ccc1OCC(=O)Nc1ccc(C)c(C)c1	–	–	–	–	24	–	32	–
N#C/C(=N\Nc1cc(Cl)cc(Cl)c1)c1nnc2n1CCCCC2	–	–	–	–	15	–	–	1.7
COc1cccc(-c2nc(-c3ccccc3)no2)c1	–	–	–	–	–	–	·	·
CCOc1ccc(-c2cc(CCCC(=O)N3CCN(c4ccc(OC)cc4)CC3)no2)cc1	–	–	–	–	·	–	·	·
CCOC(=O)c1c(C)[nH]c(C(=O)COC(=O)COc2ccccc2C=O)c1C	–	–	–	–	14	–	–	–
O=C(N[C@H](Cc1ccccc1)C(=O)NCCN1CCOCC1)[C@H]1O[C@@H](n2ccc(=O)[nH]c2=O)[C@H](O)[C@@H]1O	·	·	–	·	–	–	·	·
C[C@H]1O[C@H](C2CCCC2)CC2=C1C(=O)OC(C)(C)O2	·	–	–	·	–	–	·	·
CCOC(=O)C1(Cc2cccc(OC)c2)CCN(CCO)CC1	–	–	–	–	18	–	–	–
CCCSc1nnc(-c2ccco2)n1C	·	·	–	·	·	–	·	·
OC(CCN1CCCCC1)(c1ccccc1)C1CC2C=CC1C2 (stereo not drawn)	·	·	–	·	·	–	·	·
COc1ccc2ccccc2c1/C=N/NC(=O)c1cccc(Br)c1	–	–	–	–	–	–	·	·
SMILES	SRC3 inh	LRH-1 inv ag	NCOA2 inhibitor	SRC1 inh	GalR3 antagonist	COUP-TFII inh	GalR3 conf	HEK-CNG parental
Cc1ccc(CNC(=O)[C@H]2O[C@@H](n3cnc4c(N)ncnc43)[C@H](O)[C@@H]2O)o1	–	–	–	–	81	–	78	–
CCOc1ccccc1NC(=O)CSc1nnc(SCc2ccccc2)s1	·	·	–	·	·	–	·	·
CN(C)c1cccc(/C=C2\CC3(OC(=O)c4cccc(F)c4)CCCN2C3)c1 (stereo not drawn)	·	·	–	·	·	–	·	·
COc1ccc(NS(=O)(=O)c2ccc(N3CCCCC3)c(NC(=O)C(C)NC(N)=O)c2)cc1 (stereo not drawn)	–	–	–	–	–	–	·	·
O=C(NCc1ccccc1Cl)O[C@H]1CC[C@@]23CCCN2C(=O)CCC[C@H]3C1	·	·	·	·	·	–	·	·
CN(C)c1ccc(C=Cc2nccc3ccccc23)cc1	–	–	–	–	–	–	·	·
COCCCN1C(=O)c2ccc(C(=O)OCC(=O)N(C)c3ccccc3)cc2C1=O	–	–	–	–	·	–	–	–
COC(=O)CSc1nc(N)c(C#N)c(-c2ccc(O)cc2)c1C#N	–	–	–	–	45	–	74	–
O=C(CSC1=NCCS1)N1CCN(c2ccc(Cl)cc2)CC1	–	–	–	–	45	–	46	–
O=C(OC12CCCN(C1)/C(=C/c1ccccc1)C2)C1CCCCC1 (stereo not drawn)	·	·	–	·	·	–	·	·
CN1OC[C@@H]2CN(Cc3cc(Cl)cc(Cl)c3)[C@H](c3cccc(Br)c3)C[C@@H]21	–	–	–	–	–	–	·	·
O=C1CCCN1c1ccc(S(=O)(=O)NCCOc2ccccc2)cc1	–	–	–	–	–	–	·	·
CCCCOCC1CN(CCCC)S(=O)(=O)c2c(cccc2Sc2ccc(SC)cc2)O1 (stereo not drawn)	·	·	–	·	–	–	·	·
COc1ccc(-c2cc(CNC(=O)CN3CCN(C)CC3)on2)cc1	–	–	–	–	13	–	–	–
Cc1onc(-c2ccccc2)c1-c1nc2ccccc2c(=O)o1	–	–	–	–	16	–	13	2.0
CCOc1ccccc1C1NC(=O)c2ccccc2N1 (stereo not drawn)	–	–	–	–	13	–	13	1.4
C1=CC2CC1CC2CN1CCN(Cc2ccccc2)CC1 (stereo not drawn)	–	–	–	–	·	–	–	1.8
